Screening results from PubChem.
HIF-2a block: HIF-2a reporter inhibitors, primary screen, luminescence, 786-0 RCC cells; 786-0 RCC cells HIF-2a reporter, luciferase luminescence, overnight; hit rate 0.72% among 360,000; inhibition, % at 18.8 µM; AID 624352, 2012;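 active means inhibition of the luminescence signal of 40% or more relative to plate controls, in a single-dose primary screen at 18.75 µM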
B2AR ag: beta2AR agonists driving receptor internalization, primary screen, cell-based, FAP fluorogen, flow cytometry; Beta-2 adrenergic receptor (Homo sapiens), P07550; response, % (concentration not given with the values); hit rate 0.43% among 340,000; AID 504454, 2011; Am2.2-beta2AR cells;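 active means response above a set limit, near 3 SD of response in nonfluorescent compounds, cut at about 42% in these data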
Target sequence (P07550 whole entry, looked up): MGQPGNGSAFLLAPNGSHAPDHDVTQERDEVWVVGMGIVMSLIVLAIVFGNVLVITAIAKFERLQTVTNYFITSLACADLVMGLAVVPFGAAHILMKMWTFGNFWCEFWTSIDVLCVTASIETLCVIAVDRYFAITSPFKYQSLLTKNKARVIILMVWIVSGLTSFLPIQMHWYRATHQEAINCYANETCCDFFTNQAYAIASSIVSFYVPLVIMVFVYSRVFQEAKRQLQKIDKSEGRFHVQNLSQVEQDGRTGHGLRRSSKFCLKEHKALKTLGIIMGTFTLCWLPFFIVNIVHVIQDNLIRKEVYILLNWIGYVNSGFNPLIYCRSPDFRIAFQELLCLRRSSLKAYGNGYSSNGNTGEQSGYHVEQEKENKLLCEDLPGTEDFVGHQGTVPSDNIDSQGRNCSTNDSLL
KKLEB tox: cytotoxicity in KKLEB CF airway cells, primary screen, cytotoxicity control for CF NF-kB inhibitor project, cell-based, uHTS, fluorescence assay plates | KKLEB CF airway cells viability, ATPlite luminescence, overnight; hits give low values; cells stimulated with P. aeruginosa culture filtrate | activity change (cytotoxicity), % at 5 µM | hit rate 0.36% among 360,000;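 active means corrected activity change at or below -50% at 5 µM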
CF NFkB inh: inhibitors of PAF-induced NF-kB signaling, primary screen, cell-based, GFP fluorescence, uHTS; inhibition, % at 5 µM; AID 588850, 2011; hit rate 0.86% among 360,000; KKLEB NF-kB-GFP reporter, GFP fluorescence overnight;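 active means at least 50% inhibition at 5 µM, scaled per plate between neutral and stimulator controls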;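 further: PAF is a Pseudomonas aeruginosa culture filtrate used as stimulus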
TRPM1 prom inh: inhibitors of MITF-dependent TRPM1 promoter reporter, primary screen, cell-based, SK-MEL-5, single point, luciferase; hit rate 0.83% among 330,000; inhibition, % at 12.5 µM; SK-MEL-5 TRPM1 promoter luciferase, 24 h; AID 488899, 2010;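 active means mean inhibition across replicates of 60% or more, whatever share of single replicates reaches that level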
Peg3 promoter: Peg3 promoter-driven luciferase inhibitors, primary screen, cell-based, HeLa, luciferase luminescence. HeLa PEG-Prom luciferase reporter, overnight. inhibition, % at 20 µM. hit rate 1.7% among 360,000. AID 588405, 2011;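 active means inhibition of at least 50% at 20 µM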
Of the large screens only hits and unclear results are named; the others gave an inactive call. Most compounds without a hit are left out; they make up all but 2.8% or so of the library.

Clc1ccc(OCCN2CCCCC2)cc1Cl	none
O=C(CCN1C(=O)NC2(CCCC2)C1=O)Nc1ccc(Sc2ccc(Br)cc2)cc1	none (no result: B2AR ag, TRPM1 prom inh)
CCOc1ccc(Nc2cc(C)nc(N3CCOCC3)n2)cc1	none
CCN(CC)CCC(=O)Nc1cccc2c1C(=O)c1ccccc1C2=O	TRPM1 prom inh 71, Peg3 promoter 107
CCCn1c2ccccc2c2cnn(CC(=O)O)c(=O)c21	none
CCCCCCCCN1C(=O)[C@H](CC(=O)N2CCN(C(=O)OCC)CC2)C[C@@]2(C(=O)OCC)CCCC=C12	none (no result: B2AR ag, KKLEB tox, CF NFkB inh, TRPM1 prom inh, Peg3 promoter)
COc1ccc(C2c3c(ncn(CCCO)c3=N)Oc3ccc4ccccc4c32)cc1 (stereo unspecified)	Peg3 promoter 82
CC(C)CC1(C)NC(=O)N(CCN2C(=O)c3ccccc3C2=O)C1=O (stereo unspecified)	none
CCCCCCCNC(=O)C1(CC2CC(c3ccc(Cl)cc3)=NO2)CCNCC1 (stereo unspecified)	TRPM1 prom inh 88, Peg3 promoter 111
O=C(Cc1csc(Nc2nc(=S)[nH]c3ccccc23)n1)NCc1ccc(Cl)cc1	none
Nc1c(S(=O)(=O)c2ccccc2)c2nc3ccccc3nc2n1/N=C/c1cccc(O)c1	Peg3 promoter 87
CC(C)CCNCC(O)CON=C1c2ccccc2-c2ccccc21 (stereo unspecified)	Peg3 promoter 107
COC(=O)c1cccc(NC(=O)/C=C/c2ccc3c(c2)OCO3)c1	HIF-2a block 50
COc1ccc(CNC(=O)c2cc3c(=O)n4ccccc4nc3n(Cc3cccnc3)c2=N)cc1	none
O=C(NNc1nc2ccc(Cl)cc2s1)c1cc(-c2cccs2)nc2ccccc12	Peg3 promoter 87.1
CC(C)(C)OC(=O)N1CCC[C@H]1C(=O)NCc1ccc(F)cc1F	none (no result: B2AR ag, KKLEB tox, CF NFkB inh, TRPM1 prom inh, Peg3 promoter)
CSc1ccc(COC(=O)c2cc([N+](=O)[O-])ccc2N2CCOCC2)cc1	TRPM1 prom inh 67
CC(=O)Nc1ccc(Nc2cc(C)nc3c(-c4ccccc4)c(C)nn23)cc1	none
Cc1ccc(C(=O)/C=C/c2ccc(-c3ccc(C)cc3)o2)cc1	Peg3 promoter 74
COC(=O)CSC1=C(C#N)C(=O)NC(c2ccccc2)S1 (stereo unspecified)	TRPM1 prom inh 74, Peg3 promoter 84
O=C(Cc1csc(Nc2nc(=S)[nH]c3ccccc23)n1)NCCCN1CCN(c2ccccc2F)CC1	TRPM1 prom inh 66, Peg3 promoter 68
O=C(CCCCCCC(=O)Nc1ccccc1)NO	TRPM1 prom inh 84.2 (no result: KKLEB tox, CF NFkB inh)
O=C(O)C1=C(C2CCCCC2)C(=O)c2ccccc21	none
O=C(NC(c1ccc(-c2ccccc2)cc1)c1cnccn1)C1CCN(CCCOc2ccccc2)CC1 (stereo unspecified)	Peg3 promoter 103 (no result: B2AR ag, TRPM1 prom inh)
OCCNc1ncnc2c1sc1nc(N3CCOCC3)c3c(c12)CCC3	none
COc1ccc(S(=O)(=O)Nc2cc(SCC(=O)O)c(O)c3ccccc23)cc1	CF NFkB inh 78.5, TRPM1 prom inh 68.4
CC1(C)CC2(C)OC2C2(C1)N=NC(=Nc1ccccc1)O2 (stereo unspecified)	Peg3 promoter 72.8 (no result: B2AR ag, TRPM1 prom inh)
CCC(C)[C@H]1CNC(=O)C(=O)N1CCCCC1CCCCC1 (stereo partly specified)	none (no result: B2AR ag, KKLEB tox, CF NFkB inh, TRPM1 prom inh, Peg3 promoter)
COC(=O)c1cccc(NC(=O)Nc2ccc(Cl)c(Cl)c2)c1	none
O=C(Nc1ccccc1F)c1ccc2sc([C@@H]3O[C@H](CO)[C@H](O)[C@H](O)[C@H]3O)nc2c1	none (no result: B2AR ag, TRPM1 prom inh)
